Source: the supplement of paper PMC10849652
Targets with a hit are over-represented here; the source holds about 7,900 in all. About 0.6% of all pairs of compound and target were hits. Values without a mark were called inactive.

Key:
Assay in all cases: log2 fold change, soluble protein after heating vs DMSO (PISA); higher = thermal stabilisation; K562 cells, 10 uM, 30 min; active = over 0.2 and 3.5 SD of the protein, either way, in both replicates (recomputed)
[1] = compound: CS(=O)(=O)c1ccc(-c2cnc(N)c(C(=O)Nc3ccccc3)n2)cc1
In short: (§1)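 K562 cells at 2×10^6 cells/mL were treated with 10 μM compound for 30 min. Aliquots were heated for 3 min across 48°C-58°C, pooled, and extracted in PBS with 0.5% NP-40 at 4°C; soluble protein was the supernatant after 21,000xg for 90 min. Soluble protein was quantified by TMTpro 16plex LC-MS/MS with channel sums equalised, and reported as log2 fold change in thermal stability against DMSO controls, with values from duplicates.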

[2] = compound: C[C@@H](Oc1cc(-c2cnn(C3CCNCC3)c2)cnc1N)c1c(Cl)ccc(F)c1Cl [crizotinib]
In short: as §1

[3] = compound: C[C@@H]1COCCN1C2=NC(=NC(=C2)C3(CC3)S(=O)(=O)C)C4=C5C=CNC5=CC=C4
In short: as §1

[4] = compound: C[C@H](C1=CC=C(C=C1)C(=O)NC2=C3C=CNC3=NC=C2)N
In short: as §1

[5] = compound: C[C@H](Nc1ncnc2nc[nH]c12)c1cc2cccc(Cl)c2c(=O)n1-c1ccccc1 [duvelisib]
In short: as §1

[6] = compound: Cc1cc(Nc2cc(CN3CCOCC3)c3nc(C)c(Cc4ccc(Cl)cc4F)n3n2)n[nH]1 [gandotinib]
In short: as §1

[7] = compound: Cc1cc(Nc2cc(N3CCN(C)CC3)nc(Sc3ccc(NC(=O)C4CC4)cc3)n2)n[nH]1 [tozasertib]
In short: as §1

[8] = compound: Cc1cc(SCc2sc(-c3ccc(C(F)(F)F)cc3)nc2C)ccc1OCC(=O)O
In short: as §1

[9] = compound: Cc1ccc(-n2nc(C(C)(C)C)cc2NC(=O)Nc2ccc(OCCN3CCOCC3)c3ccccc23)cc1 [doramapimod]
In short: as §1

[10] = compound: Cc1ccc(C(=O)N(CCCN)[C@@H](c2nc3cc(Cl)ccc3c(=O)n2Cc2ccccc2)C(C)C)cc1 [ispinesib]
In short: as §1

[11] = compound: Cc1ccc(NC(=O)c2ccc(CN3CC[C@H](N(C)C)C3)c(C(F)(F)F)c2)cc1Nc1nccc(-c2cncnc2)n1 [bafetinib]
In short: as §1

[12] = compound: Cc1cccc(CC(=O)N2CCc3c2ccc(-c2cn(C)c4ncnc(N)c24)c3F)n1
In short: as §1

[13] = compound: Cc1cn(-c2cc(NC(=O)c3ccc(C)c(Nc4nccc(-c5cccnc5)n4)c3)cc(C(F)(F)F)c2)cn1 [nilotinib]
In short: as §1

[14] = compound: Cc1nc(Nc2n[nH]c3c2CN(C(=O)N[C@H](CN(C)C)c2ccccc2)C3(C)C)c2sccc2n1
In short: as §1

[15] = compound: Cc1nc(Nc2ncc(C(=O)Nc3c(C)cccc3Cl)s2)cc(N2CCN(CCO)CC2)n1 [dasatinib]
In short: as §1

[16] = compound: Cc1ncc(-c2ccnc(Nc3ccc(S(C)(=O)=O)cc3)n2)n1C(C)C
In short: as §1

[17] = compound: Cn1cc(-c2ccc3c(c2)CCN3C(=O)Cc2cccc(C(F)(F)F)c2)c2c(N)ncnc21
In short: as §1

[18] = compound: Cn1cc(-c2ccc3nnc(C(F)(F)c4ccc5ncccc5c4)n3n2)cn1
In short: as §1

[19] = compound: Cn1cncc1[C@@](N)(c1ccc(Cl)cc1)c1ccc2c(c1)c(-c1cccc(Cl)c1)cc(=O)n2C [tipifarnib]
In short: as §1

[20] = compound: FC(F)(F)c1ccc(/C=C/c2nc(COc3ccc(CCCCn4ccnn4)cc3)co2)cc1 [mubritinib]
In short: as §1

Chain of UniProt P49321 (P49321 whole entry, looked up): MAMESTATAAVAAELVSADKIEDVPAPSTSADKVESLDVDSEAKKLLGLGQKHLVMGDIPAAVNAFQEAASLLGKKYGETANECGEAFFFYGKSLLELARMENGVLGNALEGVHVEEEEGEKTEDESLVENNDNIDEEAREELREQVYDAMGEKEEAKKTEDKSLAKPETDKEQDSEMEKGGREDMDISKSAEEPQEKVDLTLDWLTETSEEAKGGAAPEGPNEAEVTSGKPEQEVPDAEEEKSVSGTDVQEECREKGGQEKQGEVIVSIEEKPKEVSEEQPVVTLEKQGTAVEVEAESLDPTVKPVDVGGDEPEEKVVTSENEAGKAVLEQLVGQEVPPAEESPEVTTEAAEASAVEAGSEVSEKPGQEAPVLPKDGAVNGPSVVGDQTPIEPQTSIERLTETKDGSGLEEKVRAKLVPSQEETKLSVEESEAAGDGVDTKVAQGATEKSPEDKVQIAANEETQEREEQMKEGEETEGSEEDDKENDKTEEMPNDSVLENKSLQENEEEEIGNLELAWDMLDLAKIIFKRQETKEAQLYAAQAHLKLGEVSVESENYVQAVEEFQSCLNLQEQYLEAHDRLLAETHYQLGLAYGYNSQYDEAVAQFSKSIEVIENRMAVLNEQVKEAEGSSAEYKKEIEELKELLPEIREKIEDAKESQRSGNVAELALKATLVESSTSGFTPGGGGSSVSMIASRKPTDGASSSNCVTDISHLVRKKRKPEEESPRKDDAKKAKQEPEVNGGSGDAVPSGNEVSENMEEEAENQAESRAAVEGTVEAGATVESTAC
Chain of UniProt Q9HAN9 (Q9HAN9 whole entry, looked up): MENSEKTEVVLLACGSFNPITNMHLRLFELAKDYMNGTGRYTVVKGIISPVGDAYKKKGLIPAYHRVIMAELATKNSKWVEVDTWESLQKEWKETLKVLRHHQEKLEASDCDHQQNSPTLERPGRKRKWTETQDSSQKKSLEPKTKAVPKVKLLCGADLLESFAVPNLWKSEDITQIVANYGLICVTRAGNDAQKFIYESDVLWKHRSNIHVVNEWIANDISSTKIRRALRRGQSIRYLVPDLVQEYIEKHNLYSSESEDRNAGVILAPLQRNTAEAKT
Chain of UniProt Q8NBF2 (Q8NBF2 whole entry, looked up): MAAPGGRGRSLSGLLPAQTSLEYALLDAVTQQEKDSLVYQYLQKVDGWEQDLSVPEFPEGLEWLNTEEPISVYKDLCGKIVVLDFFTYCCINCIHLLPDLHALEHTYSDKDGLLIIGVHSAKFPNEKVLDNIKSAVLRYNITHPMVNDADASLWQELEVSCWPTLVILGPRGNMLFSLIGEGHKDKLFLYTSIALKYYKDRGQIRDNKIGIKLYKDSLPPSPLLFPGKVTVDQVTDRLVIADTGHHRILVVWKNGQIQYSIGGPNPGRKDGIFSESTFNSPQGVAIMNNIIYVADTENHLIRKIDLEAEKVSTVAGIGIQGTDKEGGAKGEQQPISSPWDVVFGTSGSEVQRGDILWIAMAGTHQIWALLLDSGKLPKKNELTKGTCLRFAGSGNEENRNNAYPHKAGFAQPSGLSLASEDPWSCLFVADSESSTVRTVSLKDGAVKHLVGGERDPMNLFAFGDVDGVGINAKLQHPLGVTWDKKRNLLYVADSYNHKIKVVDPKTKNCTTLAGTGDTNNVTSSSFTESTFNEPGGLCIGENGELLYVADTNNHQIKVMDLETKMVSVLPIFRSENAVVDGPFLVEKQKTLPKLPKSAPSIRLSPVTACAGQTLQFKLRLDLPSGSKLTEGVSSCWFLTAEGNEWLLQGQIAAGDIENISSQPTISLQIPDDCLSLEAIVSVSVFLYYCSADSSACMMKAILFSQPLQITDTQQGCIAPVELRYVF
Chain of UniProt Q330K2 (Q330K2 whole entry, looked up): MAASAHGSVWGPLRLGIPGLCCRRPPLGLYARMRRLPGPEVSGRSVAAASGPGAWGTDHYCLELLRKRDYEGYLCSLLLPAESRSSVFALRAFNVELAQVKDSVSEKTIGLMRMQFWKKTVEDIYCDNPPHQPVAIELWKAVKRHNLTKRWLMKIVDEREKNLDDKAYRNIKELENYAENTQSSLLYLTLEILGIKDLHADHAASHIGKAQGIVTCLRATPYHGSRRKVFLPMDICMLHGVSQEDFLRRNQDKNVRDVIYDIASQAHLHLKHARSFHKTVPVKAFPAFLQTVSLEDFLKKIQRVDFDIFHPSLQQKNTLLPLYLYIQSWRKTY
Chain of UniProt Q9H000 (Q9H000 whole entry, looked up): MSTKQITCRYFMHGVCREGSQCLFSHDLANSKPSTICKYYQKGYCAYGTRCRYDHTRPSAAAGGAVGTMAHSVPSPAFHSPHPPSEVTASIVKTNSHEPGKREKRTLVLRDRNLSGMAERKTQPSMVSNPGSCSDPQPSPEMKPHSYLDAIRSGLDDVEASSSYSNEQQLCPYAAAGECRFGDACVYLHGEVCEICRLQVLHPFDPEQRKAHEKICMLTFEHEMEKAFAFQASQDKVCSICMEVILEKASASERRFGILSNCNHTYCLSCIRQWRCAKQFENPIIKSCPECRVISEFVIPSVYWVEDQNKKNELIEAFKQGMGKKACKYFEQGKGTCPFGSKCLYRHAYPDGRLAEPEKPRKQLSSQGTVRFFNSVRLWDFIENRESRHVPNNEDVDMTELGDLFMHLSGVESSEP
Chain of UniProt Q9UBD5 (Q9UBD5 whole entry, looked up): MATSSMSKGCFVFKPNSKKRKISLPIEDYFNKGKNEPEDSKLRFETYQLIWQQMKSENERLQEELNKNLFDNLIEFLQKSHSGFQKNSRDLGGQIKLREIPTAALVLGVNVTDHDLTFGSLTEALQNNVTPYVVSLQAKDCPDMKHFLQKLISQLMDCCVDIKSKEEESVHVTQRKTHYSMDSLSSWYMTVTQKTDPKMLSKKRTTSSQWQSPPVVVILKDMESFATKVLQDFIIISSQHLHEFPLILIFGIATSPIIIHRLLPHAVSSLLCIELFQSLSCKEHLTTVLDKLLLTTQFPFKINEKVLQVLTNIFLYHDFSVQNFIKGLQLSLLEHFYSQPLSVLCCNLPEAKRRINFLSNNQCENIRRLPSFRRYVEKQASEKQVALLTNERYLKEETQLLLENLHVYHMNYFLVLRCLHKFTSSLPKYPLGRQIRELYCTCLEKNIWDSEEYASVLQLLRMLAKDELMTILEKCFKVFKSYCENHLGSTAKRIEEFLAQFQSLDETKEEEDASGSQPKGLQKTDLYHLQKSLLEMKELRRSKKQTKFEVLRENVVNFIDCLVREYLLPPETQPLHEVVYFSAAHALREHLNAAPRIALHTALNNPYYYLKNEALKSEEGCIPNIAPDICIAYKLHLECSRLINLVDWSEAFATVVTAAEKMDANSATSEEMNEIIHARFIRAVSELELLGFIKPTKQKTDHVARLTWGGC
Chain of UniProt Q9NR45 (Q9NR45 whole entry, looked up): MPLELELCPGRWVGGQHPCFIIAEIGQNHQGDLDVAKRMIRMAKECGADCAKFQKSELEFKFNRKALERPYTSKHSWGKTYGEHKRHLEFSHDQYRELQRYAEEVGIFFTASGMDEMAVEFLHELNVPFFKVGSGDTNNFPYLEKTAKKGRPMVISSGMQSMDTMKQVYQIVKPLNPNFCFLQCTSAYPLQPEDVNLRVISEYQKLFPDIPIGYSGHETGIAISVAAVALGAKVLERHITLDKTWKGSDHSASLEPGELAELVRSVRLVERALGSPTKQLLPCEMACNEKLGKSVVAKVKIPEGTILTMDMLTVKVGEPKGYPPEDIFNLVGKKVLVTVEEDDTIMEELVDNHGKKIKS
Chain of UniProt Q9UMY1 (Q9UMY1 whole entry, looked up): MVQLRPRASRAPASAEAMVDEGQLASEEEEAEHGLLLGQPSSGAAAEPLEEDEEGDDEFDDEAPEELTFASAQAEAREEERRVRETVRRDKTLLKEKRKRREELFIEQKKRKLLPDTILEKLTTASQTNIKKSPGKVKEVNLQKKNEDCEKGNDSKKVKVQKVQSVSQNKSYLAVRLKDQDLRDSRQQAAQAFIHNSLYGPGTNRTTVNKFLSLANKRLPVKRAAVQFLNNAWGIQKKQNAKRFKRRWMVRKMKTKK
Chain of UniProt Q9BW27 (Q9BW27 whole entry, looked up): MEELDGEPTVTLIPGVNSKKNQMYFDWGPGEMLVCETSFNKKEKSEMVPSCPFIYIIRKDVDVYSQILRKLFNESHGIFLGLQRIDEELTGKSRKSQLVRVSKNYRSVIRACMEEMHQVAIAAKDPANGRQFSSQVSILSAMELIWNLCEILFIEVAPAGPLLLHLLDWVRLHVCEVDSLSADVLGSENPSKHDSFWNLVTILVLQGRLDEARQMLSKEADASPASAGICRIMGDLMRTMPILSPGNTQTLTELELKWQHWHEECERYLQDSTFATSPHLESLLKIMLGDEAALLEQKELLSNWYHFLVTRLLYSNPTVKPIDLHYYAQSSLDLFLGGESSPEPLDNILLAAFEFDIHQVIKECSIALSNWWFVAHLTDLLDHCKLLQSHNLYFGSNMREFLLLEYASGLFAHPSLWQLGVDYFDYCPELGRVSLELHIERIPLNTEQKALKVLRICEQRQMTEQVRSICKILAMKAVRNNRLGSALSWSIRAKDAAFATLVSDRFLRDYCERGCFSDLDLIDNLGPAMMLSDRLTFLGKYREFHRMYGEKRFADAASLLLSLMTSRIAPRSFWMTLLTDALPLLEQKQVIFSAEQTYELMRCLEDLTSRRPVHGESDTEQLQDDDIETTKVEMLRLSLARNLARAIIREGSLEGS
Chain of UniProt P00846 (P00846 whole entry, looked up): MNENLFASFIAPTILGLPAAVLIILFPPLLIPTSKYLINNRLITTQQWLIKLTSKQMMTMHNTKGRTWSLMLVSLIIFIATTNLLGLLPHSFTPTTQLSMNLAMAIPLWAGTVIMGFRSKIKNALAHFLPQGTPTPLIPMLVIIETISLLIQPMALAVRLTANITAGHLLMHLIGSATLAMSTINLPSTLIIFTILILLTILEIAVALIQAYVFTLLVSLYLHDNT

Row | Target | log2 fold change [1] | log2 fold change [2] | log2 fold change [3] | log2 fold change [4] | log2 fold change [5] | log2 fold change [6] | log2 fold change [7] | log2 fold change [8] | log2 fold change [9] | log2 fold change [10] | log2 fold change [11] | log2 fold change [12] | log2 fold change [13] | log2 fold change [14] | log2 fold change [15] | log2 fold change [16] | log2 fold change [17] | log2 fold change [18] | log2 fold change [19] | log2 fold change [20]
1 | NMNAT1 (UniProt Q9HAN9) | -0.053 | -0.016 | -0.435 | 0.164 | -0.046 | 0.132 | 0.024 | -0.056 | 0.296 | -0.212 | 0.052 | -0.034 | -0.073 | 0.023 | 0.159 | -0.047 | -0.143 | -0.21 | 0.118 | -0.047
2 | MTHFD1 (UniProt P11586) | 0.101 | -0.15 | 0.107 | -0.003 | 0.016 | -0.077 | -0.054 | 0.054 | -0.053 | -0.021 | 0.077 | 0.096 | 0.214 (active) | -0.051 | -0.135 | 0.019 | 0.069 | 0.021 | -0.088 | 0.122
3 | NMRAL1 (UniProt Q9HBL8) | 0.228 | 0.469 | 0.054 | 0.04 | 0.046 | -0.169 | -0.056 | -0.009 | 0.001 | -0.103 | 0.806 (active) | -0.026 | 1.29 (active) | 0.024 | -0.071 | -0.018 | 0.031 | 0.962 (active) | -0.035 | -0.145
4 | NHLRC2 (UniProt Q8NBF2) | 0.1 | -0.127 | 0.165 | -0.011 | 0.05 | -0.158 | -0.105 | 0.044 | -0.005 | -0.198 | -0.141 | 0.002 | -0.05 | -0.004 | -0.052 | -0.001 | 0.042 | 0.006 | -0.024 | 0.058
5 | NANS (UniProt Q9NR45) | -0.074 | 0.026 | 0.052 | -0.098 | 0.02 | -0.03 | 0.043 | 0.001 | -0.006 | 0.074 | 0.04 | 0.05 | 0.069 | -0.007 | -0.018 | -0.018 | 0.05 | -0.017 | -0.067 | -0.023
6 | NUP107 (UniProt P57740) | 0.101 | -0.067 | -0.083 | -0.062 | 0.031 | -0.229 | 0.028 | 0.093 | 0.11 | -0.018 | -0.013 | 0.716 (active) | -0.027 | -0.012 | -0.12 | -0.145 | -0.077 | -0.008 | -0.026 | -0.036
7 | MKRN2 (UniProt Q9H000) | -0.035 | -0.094 | -0.077 | 0.117 | -0.111 | 0.221 | 0.085 | 0.076 | -0.005 | -0.161 | 0.073 | -0.194 | -0.048 | -0.062 | -0.088 | 0.066 | -0.284 | -0.099 | -0.01 | -0.142
8 | NEMP1 (UniProt O14524) | -0.058 | -0.121 | -0.035 | 0.011 | 0.013 | -0.1 | -0.004 | -0.014 | 0.032 | -0.354 (active) | -0.147 | 0.065 | -0.186 | 0.004 | -0.009 | 0.003 | -0.007 | -0.025 | 0 | 0.036
9 | NASP (UniProt P49321) | 0.005 | 0.063 | 0.045 | -0.061 | 0.08 | -0.066 | 0.105 | 0.013 | -0.053 | 0.06 | -0.036 | 0.011 | -0.013 | -0.032 | -0.027 | 0 | -0.02 | 0.009 | -0.026 | 0.026
10 | NOL7 (UniProt Q9UMY1) | -0.054 | 0.065 | -0.661 | 0.415 | -0.201 | 0.124 | -0.001 | 0.003 | 0.187 | -0.052 | 0.284 | -0.107 | -0.016 | 0.146 | 0.183 | -0.073 | -0.257 | -0.148 | 0.154 | -0.156
11 | ORC3 isoform 2 (UniProt Q9UBD5) | -0.054 | -0.434 (active) | 0.015 | -0.005 | -0.03 | -0.044 | 0.062 | 0.177 | 0.016 | -0.17 | -0.032 | 0.099 | -0.262 | -0.254 | -0.298 | -0.118 | 0.067 | 0.109 | 0.086 | 0.029
12 | NDUFAF6 (UniProt Q330K2) | -0.052 | -0.197 | 0.182 | -0.025 | 0.144 | -0.167 | -0.051 | 0.027 | -0.065 | -0.273 | -0.178 | 0.014 | 0.01 | -0.096 | -0.064 | 0.017 | 0.01 | 0 | -0.11 | 0.028
13 | NUP85 (UniProt Q9BW27) | 0.022 | -0.007 | 0.049 | -0.088 | 0.033 | -0.107 | 0.048 | 0.026 | -0.021 | 0.015 | -0.088 | 0.02 | -0.027 | -0.115 | -0.068 | -0.013 | -0.009 | -0.002 | -0.031 | 0.026
14 | NIPSNAP2 (UniProt O75323) | -0.014 | 0.083 | 0.068 | -0.041 | 0.019 | 0.057 | -0.084 | 0.105 | -0.106 | 0.162 | 0.02 | -0.012 | 0.082 | -0.003 | 0.05 | -0.033 | 0.185 | 0.025 | -0.058 | 0.041
15 | MRPS9 (UniProt P82933) | -0.001 | 0.011 | 0.036 | 0.202 | -0.023 | -0.054 | -0.055 | 0.086 | 0.031 | -0.344 (active) | 0.106 | 0.067 | -0.094 | 0.008 | -0.023 | -0.024 | -0.073 | 0.057 | -0.025 | 0.085
16 | MT-ATP6 (UniProt P00846) | 0.041 | 0.355 | 0.225 | 0.135 | 0.153 | 0.143 | 0.045 | -0.081 | -0.038 | 0.076 | 0.162 | 0.086 | 0.006 | 0.005 | -0.101 | -0.043 | -0.024 | 0.11 | 0.231 | 0.028
